ClpP mod: qHTS Assay for Activators of ClpP. AID 651965, 2013. Potency, µM (highest dose often 57.5 µM), without a hit: top-dose activity change, negative = active. 340,000 tested, 1.9% active. purified B. subtilis ClpP, FRET peptide cleavage, 20 min; active = well fitted falling curve with a large enough effect; inconclusive = small, poorly fitted or top-dose-only effect; inactive = no such curve, though single readings can be large or run the other way; also: the source files actives as falling curves though it sought activators and does not explain the sign; nearly all actives have a fitted effect of over 65% in size
Target sequence (P80244 whole entry, looked up): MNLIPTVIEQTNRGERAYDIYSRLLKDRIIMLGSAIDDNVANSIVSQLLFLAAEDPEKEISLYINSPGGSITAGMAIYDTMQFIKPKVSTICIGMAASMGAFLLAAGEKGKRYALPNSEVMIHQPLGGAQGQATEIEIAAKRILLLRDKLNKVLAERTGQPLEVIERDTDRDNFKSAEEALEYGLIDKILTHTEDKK
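FRET quenching reversal measured ClpP activation: 10 microg/mL B. subtilis ClpP at pH 8 with the FRET-FV decapeptide, read at 430 nm after 320 nm excitation. The 20-min minus 0-min signal was scaled between DMSO/no-enzyme wells and ADEP (5.8 microM final).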
GALK inh: blocks human galactokinase activity | P51570 | Purified GALK, Kinase-Glo residual ATP luminescence | Potency, µM (top dose mostly 57.5 µM), without a hit: top-dose activity change, negative = inhibition, hits mostly inhibitors | 270,000 tested, 0.007% active | AID 1868; also: % is scaled to controls: 0 for no effect and ±100 for the full control effect
Target sequence (P51570 whole entry, looked up): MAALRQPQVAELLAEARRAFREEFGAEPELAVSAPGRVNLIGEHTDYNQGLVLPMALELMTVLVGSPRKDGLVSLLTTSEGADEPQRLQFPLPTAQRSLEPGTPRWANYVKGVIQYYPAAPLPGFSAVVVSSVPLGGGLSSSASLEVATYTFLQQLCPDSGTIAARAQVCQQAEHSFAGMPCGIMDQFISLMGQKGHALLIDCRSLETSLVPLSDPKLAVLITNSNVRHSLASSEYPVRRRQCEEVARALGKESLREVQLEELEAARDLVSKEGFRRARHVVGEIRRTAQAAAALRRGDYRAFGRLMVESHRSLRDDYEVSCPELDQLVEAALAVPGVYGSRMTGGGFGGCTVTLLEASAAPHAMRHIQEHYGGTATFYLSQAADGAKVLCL
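Galactose (100 uM) and ATP (35 uM) were turned over by 5 nM GALK for 1 h at RT. Kinase-Glo Plus then converted the remaining ATP into a luminescent signal.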
Eya2 inh: blocks the phosphatase activity of human Eya2 | O00167 | recombinant Eya2, OMFP fluorescence dephosphorylation (OMFP is methylfluorescein phosphate) | 330,000 tested, 0.006% active | Potency, µM (doses to about 76.9 µM), inactives show top-dose activity, negative = inhibition, most hits filed as inhibitors; also: % is scaled to controls: 0 for no effect and ±100 for the full control effect
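Eya2 protein (added as 0.2 uM solution) was preincubated with compound for 10 min at ambient temperature in 50 mM HEPES pH 7.5, 50 mM NaCl, 5 uM MgCl2, 0.05% BSA, 1 mM DTT. OMFP (added at 50 uM) then reacted 10 min; fluorescence read at 485/525 nm.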
USP2a inh: USP2a (human) protease inhibition; O75604; USP2 core, Ub-CHOP2 coupled fluorogenic reporter, 485/531; Potency, µM (highest dose often 38.3 µM), for the others: at the highest dose activity change, negative = inhibition, usual class: inhibitors; 330,000 tested, 0.01% active; AID 463254;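 also: plate controls were DMSO wells for no effect and full inhibition by NEM control for full effect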
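Cell-free coupled assay: 10nM USP2 core preincubated 30min RT with compound in Tris-HCl pH 8.0/CaCl2/CHAPS buffer, then 25nM Ub-CHOP2 and 25nM reporter substrate; fluorescence (Ex 485/Em 531) read after 60min RT, normalized to NEM inhibition, concentration-response curves fitted.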
Numbers without * were called inactive; ? = inconclusive; · = no result shown; ! = not active in a repeat. This excerpt belongs to a sample that is enriched for hits. Unless noted, calls follow the shape of the dose curve; as a rule, active = well fitted inhibition curve with a large enough effect; inconclusive = small, poorly fitted or top-dose-only effect, or effect the other way; inactive = flat fitted curve, though single readings scatter. Potency is read from the fitted curve at half-maximal effect.

SMILES	ClpP mod	GALK inh	Eya2 inh	USP2a inh
COC(=O)C1=CN(C2CC2)C=C(C(=O)OC)C1c1ccccc1OC	32µM*	5%	1%	-6%
Cn1c(-c2ccc(N)cc2)nc2ccccc21	2.8µM*!	0%	14%	-1%
COc1cc(/C=N/Nc2nc(Nc3ccc(C)cc3)nc(-n3nc(C)cc3C)n2)cc(OC)c1OC	28µM*	0%	5%	2%
O=C(O)CCC(=O)N1N=C(c2cccs2)CC1c1cn(-c2ccccc2)nc1-c1ccccc1 (stereo not given)	14µM*	-2%	-5%	-4%
O=C(Nc1cccc2c1CCCC2)c1cc([N+](=O)[O-])cc([N+](=O)[O-])c1	28µM*	-1%	-18%	3%
COCCN(C(=O)COC(=O)CCCOc1ccc(OC)cc1)c1c(N)n(Cc2ccccc2)c(=O)[nH]c1=O	0%	·	-9%	0%
CCCN(CCC)CCCNC(=O)c1cn(CCOC)c(=O)c2c1c1ccccc1n2C	14µM*	-1%	-12%	2%
COC(=O)C1=C(C)NC(C)=C(C(=O)OC)C1C(=O)OCCN1C(=O)c2ccccc2C1=O	7.1µM*	2%	0%	1%
O=S(=O)(c1ccc(Cl)cc1)c1nc(-c2ccccc2Br)oc1NCc1ccccc1	20µM*	·	·	·
Cc1ccc(Oc2ccc(/C=N/O)cn2)cc1	16µM*	0%	5%	0%
COC(=O)CNC(=O)COC(=O)c1cc(Cl)cc(Cl)c1N	2.8µM*	-3%	-4%	-7%
O=[N+]([O-])c1ccc(NCCOc2ccccc2Cl)nc1	-2%	0%	-5%	0%
CN(c1ccc(C(=O)Nc2cccnc2)cc1)S(C)(=O)=O	28µM*	-1%	-1%	2%
Cc1ccccc1NC(=O)c1c(Cl)nc(C)c(Cl)c1C	2%	1%	2%	2%
Cc1ccc(CN(Cc2ccccc2)C(=S)Nc2ccccc2C)o1	·	5%	-3%	4%
Cc1cccn2cc(CNC(=O)CC3CCCC3)nc12	32µM*	0%	-14%	1%
CNc1ccccc1C(=O)OCC(=O)Nc1ccc2c(c1)OCO2	28µM*	·	7%	0%
CC(=O)c1cc2c(=O)c3cc(C)ccc3oc2nc1C	-22%	0%	2%	2%
Cc1cccc(C(=O)NNC(=O)c2cc3cc4ccccc4nc3s2)c1	22µM*	4%	3%	0%
CCCCCC(=O)Nc1cc(N(C)C)nc2ccccc12	28µM*	0%	-10%	-2%
Cc1c(Cl)cccc1-n1c(SCC(=O)N2CCC(C(=O)O)CC2)nnc1-c1ccncc1	-9%	0%	-2%	0%
COC(=O)c1cc(C)nc2c1C(=O)C(=O)C=C2N1CCOCC1	·	7.1µM*	-1%	1%
Cc1cccc(C)c1NC(=O)CN1C(=O)S/C(=C\c2cccn2-c2cccc(C(=O)O)c2)C1=O	28µM*	0%	-1%	1%
Cc1n[nH]c(=S)c2nn(-c3ccccc3F)c(C)c12	-1%	0%	26%	1%
c1ccc(-c2cc3nc(NCC4CC4)nc(NCC4CCCCC4)c3s2)cc1	20µM*	·	·	·
SMILES	ClpP mod	GALK inh	Eya2 inh	USP2a inh
COc1cc(CNc2ccc3[nH]c(=O)[nH]c3c2)ccc1OCc1ccccc1	2%	0%	-1%	0%
O=C(NCCO)c1ccccc1O	32µM*	-1%	-17%	-1%
Brc1ccc(-c2nnc(-c3ccco3)o2)cc1	37%	4%	11%	1%
Cc1ccc(NC(=S)N2CCC(NC(=O)c3ccc(F)cc3)CC2)cc1C	-2%	1%	5%	1%
Cc1c(CCOC(=O)CC23CC4CC(CC(C)(C4)C2)C3)sc[n+]1CC(=O)c1ccccc1	-2%	1%	-4%	9%
CCN1CCN(CCNC(=O)CCCCCn2c(=O)[nH]c3cc(C(=O)OC)ccc3c2=O)CC1	?	-2%	0%	3%
Cc1oc2cc(OCC(=O)O)ccc2c(=O)c1Oc1ccccc1	-5%	0%	-4%	3%
CCCn1c(CCC(=O)O)ccc1-c1cccs1	25µM*	-1%	0%	0%
Cc1ccc(N2C(=O)C3Sc4[nH]c(=O)sc4C(c4ccccc4)C3C2=O)cc1 (stereo not given)	2%	-4%	9%	1%
Cc1ccc(C(=O)Nc2ccc(Br)cc2)cc1S(=O)(=O)Nc1ccccn1	28µM*	0%	-2%	3%
Cc1cccc(C2CN(C)CCc3c2cc(O)c(O)c3Cl)c1 (stereo not given)	1%	·	-4%	-1%
O=[N+]([O-])c1ccc(S(=O)(=O)Nc2cccc(-c3ccc(N4CCOCC4)nn3)c2)cc1	-3%	·	6%	-1%
O=C(Nc1nnc(CSCc2ccc(Cl)cc2)s1)c1cccc([N+](=O)[O-])c1	25µM*	0%	-6%	3%
Cc1cccc(-c2cc3nc(C)cc(NCCCN(C)C)n3n2)c1	32µM*	-1%	-15%	2%
CC1(C)CC2CC(C)(CN2C(=O)COC(=O)CNC(=O)c2ccc(Cl)c(Cl)c2)C1 (stereo not given)	25µM*	0%	-12%	1%
COc1ccc(NC(=O)c2cc3c(=O)n(Cc4cccnc4)ccc3nc2C)cc1OC	-9%	·	·	·
CCOC(=O)c1[nH]c2cc(OC)c(OC)cc2c1N	?	1%	-16%	1%
COc1ccc(C2CC(c3cccs3)=NN2C(=O)CSc2nc3ccccc3o2)cc1 (stereo not given)	32µM*	0%	-3%	0%
CCc1cc(C(=O)OC)c(NC(=O)CC2SC(=NC)N(C)C2=O)s1 (stereo not given)	·	1%	13%	3%
Cc1cc(NC(=O)CSc2nc(N)c(NC(=O)c3ccccc3)c(=O)[nH]2)no1	·	5%	-4%	-2%
CCN1C=C(C(=O)OC)C(c2cccc(OC)c2OC)C(C(=O)OC)=C1	32µM*	2%	-6%	0%
COc1ccc(/C=C(/C#N)C(=O)Nc2cc(C)ccc2C)cc1C(=O)O	25µM*	0%	30%	-3%
O=C(c1ccc(=O)oc1)N1CCN(c2ccc(F)cc2)CC1	32µM*	0%	21%	1%
CCCCc1cc(=O)oc2cc(OS(C)(=O)=O)ccc12	1%	·	2%	4%
Cc1ccc(C2/C(=C(/O)c3cnn(-c4ccccc4)c3C)C(=O)C(=O)N2CCN2CCOCC2)o1 (stereo not given)	-1%	0%	6%	3%
SMILES	ClpP mod	GALK inh	Eya2 inh	USP2a inh
CC(C)c1ccc(CN(C(=O)c2cccs2)C2CCS(=O)(=O)C2)cc1 (stereo not given)	?	7%	-2%	-1%
O=C(O)CCc1nc(-c2ccccc2)c(-c2ccccc2)o1	·	-2%	18%	7%
O=C(O)C1CCCN1c1ncccn1 (stereo not given)	1%	-1%	-1%	-1%
COc1ccc(-c2cc(C(=O)NCCc3ccccc3)c3c(-c4ccc(Cl)cc4)[nH]nc3n2)cc1	4%	·	·	·
CC(=O)Nc1ccc(S(=O)(=O)N2CCN(c3nc(NC4CCCC4)c4ccccc4n3)CC2)cc1	28µM*	2%	-15%	-9%
Cc1cc(C)nc(N2CCC(C(=O)NCCc3ccc(F)cc3)CC2)n1	?	-1%	-3%	5%

Bioassay records deposited in PubChem BioAssay by National Center for Advancing Translational Sciences (NCATS).
